Residual activity data for 17 molecules are collected here from ChEMBL document CHEMBL2218924, “A broad activity screen in support of a chemogenomic map for kinase signalling research and drug discovery” (Biochem J, 2013).

The target in assay [1] is Ribosomal protein S6 kinase alpha-1 (Homo sapiens) (UniProt Q15418). As to conditions: at 1 µM.
The target is the same in assay [2]. The settings on record: at 10 µM.
The target of assay [3] is Ribosomal protein S6 kinase alpha-3 (Homo sapiens) (UniProt P51812). The settings on record: at 1 µM.
For assay [4] the target is unchanged. As to conditions: at 10 µM.
The target of assay [5] is Ribosomal protein S6 kinase alpha-2 (Homo sapiens) (UniProt Q15349). As to conditions: at 1 µM.
Assay [6] shares this target. As to conditions: at 10 µM.
For assay [7], the target named is Ribosomal protein S6 kinase alpha-6 (Homo sapiens) (UniProt Q9UK32). The settings on record: at 1 µM.
The target is the same in assay [8]. The settings on record: at 10 µM.
Assay [9] addresses Mitogen-activated protein kinase 14 (Homo sapiens) (UniProt Q16539). As to conditions: at 1 µM.
For assay [10] the target is unchanged. As to conditions: at 10 µM.

Sequence of Ribosomal protein S6 kinase alpha-3 (Homo sapiens) (P51812 whole entry): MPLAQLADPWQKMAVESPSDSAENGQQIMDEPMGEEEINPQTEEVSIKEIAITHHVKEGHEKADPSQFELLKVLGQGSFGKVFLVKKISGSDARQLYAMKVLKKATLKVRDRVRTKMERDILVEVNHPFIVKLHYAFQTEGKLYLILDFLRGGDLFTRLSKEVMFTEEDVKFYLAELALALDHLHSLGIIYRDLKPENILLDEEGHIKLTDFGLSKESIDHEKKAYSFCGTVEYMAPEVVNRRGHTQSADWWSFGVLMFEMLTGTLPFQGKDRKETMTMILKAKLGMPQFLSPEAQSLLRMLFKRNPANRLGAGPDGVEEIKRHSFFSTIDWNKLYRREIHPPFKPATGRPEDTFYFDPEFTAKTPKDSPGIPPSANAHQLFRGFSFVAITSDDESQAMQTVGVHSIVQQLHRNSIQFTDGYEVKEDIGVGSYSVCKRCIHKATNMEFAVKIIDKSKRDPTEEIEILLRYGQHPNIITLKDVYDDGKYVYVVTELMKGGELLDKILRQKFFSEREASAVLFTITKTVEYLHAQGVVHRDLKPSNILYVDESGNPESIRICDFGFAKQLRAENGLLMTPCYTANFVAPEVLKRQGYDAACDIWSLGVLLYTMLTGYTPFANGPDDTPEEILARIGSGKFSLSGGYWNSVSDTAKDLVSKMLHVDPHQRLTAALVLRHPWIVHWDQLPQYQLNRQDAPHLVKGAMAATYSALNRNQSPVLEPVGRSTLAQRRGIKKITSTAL
Sequence of Ribosomal protein S6 kinase alpha-2 (Homo sapiens) (Q15349 whole entry): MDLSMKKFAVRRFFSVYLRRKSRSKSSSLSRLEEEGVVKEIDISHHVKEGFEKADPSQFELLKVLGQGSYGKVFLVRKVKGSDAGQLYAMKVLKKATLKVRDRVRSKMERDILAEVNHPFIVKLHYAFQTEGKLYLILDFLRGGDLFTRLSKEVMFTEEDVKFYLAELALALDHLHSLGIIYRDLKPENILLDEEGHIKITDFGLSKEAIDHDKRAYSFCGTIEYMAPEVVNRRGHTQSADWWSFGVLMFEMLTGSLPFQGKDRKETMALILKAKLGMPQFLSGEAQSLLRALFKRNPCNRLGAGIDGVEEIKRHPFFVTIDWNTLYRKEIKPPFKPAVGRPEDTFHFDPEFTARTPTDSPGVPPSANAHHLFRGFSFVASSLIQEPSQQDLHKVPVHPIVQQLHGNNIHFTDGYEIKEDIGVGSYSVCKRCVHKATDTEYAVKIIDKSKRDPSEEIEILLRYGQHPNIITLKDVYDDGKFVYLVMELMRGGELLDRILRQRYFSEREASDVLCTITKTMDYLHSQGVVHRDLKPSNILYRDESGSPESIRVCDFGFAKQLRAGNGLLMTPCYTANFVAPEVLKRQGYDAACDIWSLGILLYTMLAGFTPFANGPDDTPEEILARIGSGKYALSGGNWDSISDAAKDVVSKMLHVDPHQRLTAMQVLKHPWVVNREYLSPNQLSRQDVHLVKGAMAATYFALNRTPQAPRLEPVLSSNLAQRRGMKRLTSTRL
Sequence of Mitogen-activated protein kinase 14 (Homo sapiens) (Q16539 whole entry): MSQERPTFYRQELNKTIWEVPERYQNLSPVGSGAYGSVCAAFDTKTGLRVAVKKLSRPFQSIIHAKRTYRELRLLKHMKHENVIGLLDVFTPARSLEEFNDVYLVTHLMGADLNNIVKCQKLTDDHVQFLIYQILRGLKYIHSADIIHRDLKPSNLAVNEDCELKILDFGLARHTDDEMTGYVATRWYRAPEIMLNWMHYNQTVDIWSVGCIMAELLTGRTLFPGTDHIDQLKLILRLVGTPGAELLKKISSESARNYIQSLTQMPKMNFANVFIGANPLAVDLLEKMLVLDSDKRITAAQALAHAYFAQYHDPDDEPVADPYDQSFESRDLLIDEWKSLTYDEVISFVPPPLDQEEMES
Sequence of Ribosomal protein S6 kinase alpha-6 (Homo sapiens) (Q9UK32 whole entry): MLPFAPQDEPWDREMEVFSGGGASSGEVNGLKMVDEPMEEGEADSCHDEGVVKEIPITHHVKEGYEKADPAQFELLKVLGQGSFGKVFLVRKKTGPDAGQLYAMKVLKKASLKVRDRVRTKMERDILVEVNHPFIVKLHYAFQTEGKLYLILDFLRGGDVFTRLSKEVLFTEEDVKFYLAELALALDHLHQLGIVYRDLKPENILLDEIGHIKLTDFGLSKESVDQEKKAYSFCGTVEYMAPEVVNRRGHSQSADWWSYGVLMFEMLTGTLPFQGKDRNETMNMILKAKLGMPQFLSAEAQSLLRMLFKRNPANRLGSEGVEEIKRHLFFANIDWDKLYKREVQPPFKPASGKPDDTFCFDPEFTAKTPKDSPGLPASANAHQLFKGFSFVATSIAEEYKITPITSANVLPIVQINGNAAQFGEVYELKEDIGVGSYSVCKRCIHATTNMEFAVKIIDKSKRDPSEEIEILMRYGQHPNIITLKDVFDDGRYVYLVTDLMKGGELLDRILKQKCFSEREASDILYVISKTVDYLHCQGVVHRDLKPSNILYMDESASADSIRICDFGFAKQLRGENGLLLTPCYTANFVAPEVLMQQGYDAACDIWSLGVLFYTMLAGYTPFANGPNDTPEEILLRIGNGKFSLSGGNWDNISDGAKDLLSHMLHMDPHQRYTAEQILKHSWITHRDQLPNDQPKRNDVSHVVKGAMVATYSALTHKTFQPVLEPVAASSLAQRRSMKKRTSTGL
Sequence of Ribosomal protein S6 kinase alpha-1 (Homo sapiens) (Q15418 whole entry): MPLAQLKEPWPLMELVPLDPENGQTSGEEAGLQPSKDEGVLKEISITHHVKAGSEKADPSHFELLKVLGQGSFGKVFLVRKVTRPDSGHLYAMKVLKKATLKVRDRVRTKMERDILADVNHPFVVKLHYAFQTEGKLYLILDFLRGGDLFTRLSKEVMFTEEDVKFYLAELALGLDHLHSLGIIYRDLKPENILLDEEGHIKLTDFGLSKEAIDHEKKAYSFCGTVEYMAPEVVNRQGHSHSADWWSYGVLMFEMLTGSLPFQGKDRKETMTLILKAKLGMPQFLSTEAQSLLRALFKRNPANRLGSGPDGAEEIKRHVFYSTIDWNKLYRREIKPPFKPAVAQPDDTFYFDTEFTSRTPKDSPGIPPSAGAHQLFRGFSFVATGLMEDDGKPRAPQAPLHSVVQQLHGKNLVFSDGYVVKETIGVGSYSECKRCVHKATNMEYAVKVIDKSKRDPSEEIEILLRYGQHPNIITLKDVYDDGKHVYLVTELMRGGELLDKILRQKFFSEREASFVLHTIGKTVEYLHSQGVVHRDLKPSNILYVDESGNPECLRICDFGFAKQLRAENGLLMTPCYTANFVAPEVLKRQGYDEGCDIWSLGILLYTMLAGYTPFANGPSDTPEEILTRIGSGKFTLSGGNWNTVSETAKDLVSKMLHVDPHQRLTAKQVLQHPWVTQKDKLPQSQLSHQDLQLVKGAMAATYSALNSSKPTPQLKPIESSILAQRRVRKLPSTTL

Consider `Cc1cc2ncc(-c3ccccc3)nc2cc1C`, for which the residual activity was found to be 95% in assay [1]; 86% in [2]; 50% in [3]; 40% in assay [4]; 110% in assay [5]; 101% in assay [6]. Also, the residual activity in assay [7] worked out at 97%; in assay [8] it was 100%; in [9], 85%; in assay [10], 82%.

As to `O=C1Nc2ccc(Br)cc2/C1=C\c1cc2c([nH]1)CCCC2`, the residual activity in assay [1] turned out to be 84%; in assay [2] it was 81%; in assay [3] it was 45%; in assay [4], 37%; in [5] it was 79%; in [6], 76%. The residual activity amounted to 79% in [7] and 113% in [8].

Regarding `COc1ccc(S(=O)(=O)N(CCO)c2ccccc2CN(C)C/C=C/c2ccc(Cl)cc2)cc1`, the residual activity was 119% in assay [1]; 103% in [2]; 60% in assay [3]; 61% in assay [4]; 106% in assay [5]; 92% in [6]. In addition, the residual activity in assay [7] turned out to be 108%; in assay [8] it was 90%; in assay [9], 93%; in assay [10], 96%.

In the case of `Ic1cccc(CSc2nnc(-c3ccncc3)o2)c1`, the residual activity in assay [1] is 55%; in assay [2], 46%; in [3], 39%; in assay [4] it was 28%; in assay [5] it was 30%; in assay [6], 24%. For the same molecule, the residual activity worked out at 97% in assay [7], 100% in assay [8], 90% in assay [9] and 79% in assay [10].

For `COc1ccc(C(=O)Nc2sc3c(c2C(N)=O)CCCC3)cc1OC`, the residual activity in assay [1] is 99%; in [2] it was 103%; in [3] it was 111%; in assay [4], 93%; in assay [5], 94%; in assay [6], 97%. For the same molecule, the residual activity in assay [7] was determined as 118%; in [8], 99%; in assay [9], 93%; in [10] it was 100%.

As for `Cc1ccc(S(=O)(=O)/C=C/C#N)cc1`, the residual activity came out at 94% in assay [1]; 121% in [2]; 116% in assay [3]; 120% in [4]; 102% in assay [5]; 109% in [6]. Further, the residual activity was 74% in assay [7], 112% in assay [8], 94% in assay [9] and 97% in assay [10].

`COc1cc2ncnc(Nc3ccc(O)c(Br)c3)c2cc1OC`: the residual activity in assay [1] was determined as 92%; in assay [2], 45%; in assay [3] it was 39%; in assay [4], 12%; in assay [5], 44%; in [6], 7%. Also, the residual activity in [7] came to 69%; in assay [8] it was 18%; in [9], 51%; in assay [10], 14%.

Consider `CC(C)n1cnc2/c(=N/c3cccc(Cl)c3)nc(NCCO)[nH]c21`, for which the residual activity was found to be 50% in assay [1]; 22% in assay [2]; 15% in [3]; 6% in assay [4]; 6% in assay [5]; 2% in [6]. Besides, the residual activity is 34% in assay [7], 21% in assay [8], 84% in assay [9] and 74% in [10].

Regarding `Nc1n[nH]c2nnc(-c3c(-c4ccccc4)nn4ccccc34)cc12`, the residual activity in assay [1] was 108%; in assay [2], 93%; in assay [3], 111%; in [4], 96%; in [5], 90%; in [6], 68%. The residual activity stood at 102% in assay [7], 88% in [8], 78% in [9] and 33% in assay [10].

`O=Nc1c(-c2c(O)[nH]c3ccccc23)[nH]c2ccccc12`: the residual activity in [1] amounted to 40%; in assay [2], 6%; in assay [3] it was 50%; in assay [4] it was 7%; in [5], 19%; in assay [6], 4%. For the same molecule, the residual activity in assay [7] is 20%; in assay [8] it was 12%; in assay [9], 94%; in assay [10], 78%.

As to `COc1cccc(-c2cc(=O)c3ccccc3o2)c1N`, the residual activity in assay [1] was determined as 91%; in assay [2], 81%; in assay [3], 118%; in assay [4], 106%; in assay [5], 102%; in assay [6], 101%. For the same molecule, the residual activity is 92% in assay [7], 133% in [8], 86% in assay [9] and 94% in assay [10].

Take `COc1cc2ncnc(Nc3ccc(Oc4ccccc4)cc3)c2cc1OC`: the residual activity in assay [1] turned out to be 122%; in [2], 78%; in assay [3], 104%; in assay [4], 126%; in assay [5], 100%; in [6] it was 73%. For the same molecule, the residual activity in assay [7] amounted to 102%; in [8], 130%; in assay [9] it was 75%; in [10], 80%.

For the molecule `O=C1Nc2cc(Br)ccc2/C1=C1/Nc2ccccc2/C1=N\O`, the residual activity in assay [1] came to 72%; in [2], 73%; in assay [3], 24%; in [4], 6%; in assay [5], 17%; in [6], 28%. The residual activity in [7] is 38%; in [8] it was 24%; in [9], 85%; in [10], 83%.

With `O=C1NC(=O)c2c1c1c3ccccc3[nH]c1c1[nH]c3cc(Br)ccc3c21`, the residual activity stood at 63% in assay [1]; 49% in assay [2]; 49% in [3]; 43% in assay [4]; 44% in [5]; 32% in assay [6]. Also, the residual activity in [7] amounted to 83%; in assay [8], 82%; in [9], 93%; in assay [10], 85%.

Consider `COc1ccc(CNc2nc(N(CCO)CCO)nc3c2ncn3C(C)C)cc1`, for which the residual activity worked out at 90% in assay [1]; 59% in [2]; 31% in assay [3]; 22% in assay [4]; 11% in assay [5]; 5% in assay [6]. The residual activity in assay [7] worked out at 84%; in assay [8], 56%; in [9], 96%; in [10] it was 89%.

On to `N#C/C(=C(\N)Sc1ccc(N)cc1)c1ccccc1C(F)(F)F`, for which the residual activity in assay [1] was determined as 40%; in assay [2] it was 42%; in assay [3], 28%; in assay [4] it was 15%; in [5] it was 53%; in assay [6], 48%. For the same molecule, the residual activity in assay [7] was 103%; in [8], 104%; in [9] it was 87%; in assay [10], 82%.

As to `NC(=O)c1ccc2[nH]c(-c3ccc(Oc4ccc(Cl)cc4)cc3)nc2c1`, the residual activity amounted to 91% in assay [1]; 67% in [2]; 30% in [3]; 11% in assay [4]; 18% in assay [5]; 5% in assay [6]. The residual activity in assay [7] worked out at 27%; in assay [8], 29%; in [9], 90%; in [10], 84%.
